Reference: publication PMC4552634, “A New Set of Chemical Starting Points with Plasmodium falciparum Transmission-Blocking Potential for Antimalarial Drug Discovery” (PLoS ONE, 2015)
Out of some 13,000 compounds screened, about 3,200 (25%) showed an effect of 50% or more. The list shows a part of the results.

Each compound was assayed on P. falciparum stage V gametocytes. Conditions: 48 h, 5 µM; inhibitor.
Parameters: BacTiter-Glo ATP luminescence viability of purified stage V gametocytes in 384-well plates, per cent inhibition versus DMSO
In the case of `CCN(CC)CCCC(C)Nc1ccnc2ccc(OC)cc12.Cl.O` (stereo not drawn) [TCMDC-123888], the “% Inhibition” value is reported as 15.61%.
`Cc1ccc(NS(=O)(=O)c2ccc(C(C)N3CCC(N4CCCCC4)CC3)cc2)cc1C` (centres unmarked) [TCMDC-133540] was tested, and the “% Inhibition” value was 11.79%.
With `Cc1[nH]c(C)c(-c2ccc(-c3cccc(OC(F)(F)F)c3)nc2)c(=O)c1Cl` [TCMDC-136286] the “% Inhibition” value was 5.058%.
`Cc1cc(N[C@@H](Cc2ccccc2)C(=O)NCc2cccc(F)c2)nc(NCCc2ccccc2)n1` [TCMDC-134773] was tested, and the “% Inhibition” value was 75.65%.
`Cc1ccccc1C1CCN(C2CCC(NC(=O)c3ccc(-c4cc(C(F)(F)F)nn4C)s3)CC2)CC1` (centres unmarked) [TCMDC-134107] was tested, and the “% Inhibition” value was -22.15%.
`COc1ccccc1N1CCN(c2cccc(F)c2C#N)CC1` [TCMDC-124862] was tested, and the “% Inhibition” value was -55.85%.
`Cc1c(Cc2ccc(F)cc2)c(Cl)nc2nc(N)nc(N)c12` [TCMDC-137680] was tested, and the “% Inhibition” value was -6.829%.
In the case of `COCCNCc1nc(-c2ccc3c(Nc4ccc(F)c(O)c4)ccnc3c2)cs1` [TCMDC-138411], the “% Inhibition” value is reported as 27.64%.
In the case of `CC(C)Cn1cc(C2CCN(CCN3CCC(CNC(=O)c4ccc(NC(=O)c5ccc(Cl)cc5)cc4)CC3)CC2)c2ccccc21` [TCMDC-138865], the “% Inhibition” value is reported as 102.8%.
For `O=C(NC1CCCCCC1)C1CCCN(C(=O)c2ccc(O)c(-c3ccc(Cl)c(Cl)c3)c2)C1` (centres unmarked) [TCMDC-140888], the “% Inhibition” value was 23.53%.
With `CC(C)(C)c1nn(-c2ccccc2)c2[nH]c(=O)c(CNC3CCCCC3)cc12` [TCMDC-123551] the “% Inhibition” value was 7.742%.
For `O=C(/C=C/c1ccsc1)N1CCC(CCN2CCC(c3c[nH]c4ccccc34)CC2)CC1` [TCMDC-140263], the “% Inhibition” value was 102.1%.
`O=C(C1COc2ccccc2O1)N(CCCn1ccnc1)Cc1csc(-c2ccc(CNCc3ccccc3)cc2)n1` (centres unmarked) [TCMDC-141813] was tested, and the “% Inhibition” value was 25.07%.
`O=C(Nc1ccc(Cl)c(Cl)c1)N1CCc2ccc(OCCCN3CCCCC3)cc2CC1` [TCMDC-141755] was tested, and the “% Inhibition” value was 13.17%.
With `FC(F)(F)c1cccc(CCNc2nccc(NCc3ccccc3Cl)n2)c1` [TCMDC-135109] the “% Inhibition” value was 78.4%.
With `Cc1noc(C)c1-c1ccc2c(Nc3ccc([N+](=O)[O-])cc3)c(C(N)=O)cnc2c1.Cl` [TCMDC-136009] the “% Inhibition” value was -6.074%.
`N[C@@H](CCN1CCC(c2cccc(O)c2)CC1)Cc1ccc(F)c(F)c1` [TCMDC-132126] was tested, and the “% Inhibition” value was -7.47%.
In the case of `COc1ccc(NC(=O)[C@H](Cc2ccccc2)Nc2cc(C)nc(NCCc3ccccc3)n2)cc1` [TCMDC-134774], the “% Inhibition” value is reported as 119.9%.
With `O=C(C=Cc1cccs1)N(CCCn1ccnc1)c1nc2ccc(F)cc2s1` [TCMDC-124928] the “% Inhibition” value was 96.26%.
For `NC(N)=NN=Cc1ccccc1OCc1ccccc1Cl` [TCMDC-124250], the “% Inhibition” value was 59.45%.
In the case of `CS(=O)(=O)CCNCc1ccc(-c2ccc3c(Nc4ccc(Oc5ccccn5)cc4)ccnc3c2)o1` [TCMDC-138444], the “% Inhibition” value is reported as 5.347%.
With `O=C(O)C(F)(F)F.c1ccc(-c2ccc(CNCc3ccc(-c4cccc(-c5nc6ccccc6[nH]5)c4)cc3)s2)nc1` [TCMDC-132571] the “% Inhibition” value was 17.42%.
For `NC(=O)C1CCN(Cc2ccc(-c3ccc(-c4nc5cc(C(F)(F)F)ccc5[nH]4)cc3)cc2)CC1.O=C(O)C(F)(F)F` [TCMDC-132692], the “% Inhibition” value was -81.89%.
`Cc1cccc(C(=O)Nc2ccnc(N(C)CCCN(C)Cc3cccc(C#N)c3)c2)c1` [TCMDC-134968] was tested, and the “% Inhibition” value was 26.78%.
`COc1ccc(CCn2c(=N)c(C(=O)NCc3ccc(C)cc3)cc3c(=O)n4ccccc4nc32)cc1` [TCMDC-124475] was tested, and the “% Inhibition” value was 27.16%.
For `Cc1cc(N/N=C/c2cccc([N+](=O)[O-])c2)c2ccccc2n1` [TCMDC-123977], the “% Inhibition” value was 89.22%.
For `Cc1nc2nc(N)nc(N)c2c(C)c1Cc1ccc(Cl)cc1` [TCMDC-137659], the “% Inhibition” value was 18.29%.
In the case of `O=C(N[C@@H](Cc1ccccc1)C(=O)NCCN1CCCC1)c1ccc(O)c(-c2ccc(Cl)c(Cl)c2)c1` [TCMDC-140829], the “% Inhibition” value is reported as 26.26%.
For `CCOC(=O)c1c(C)n(-c2ccccc2)c2ccc(OC(=O)c3ccc(S(=O)(=O)N(CC)CC)cc3)cc12` [TCMDC-125723], the “% Inhibition” value was 7.356%.
`CC(C)CN(C)c1ncnc2c1nc(-c1cncc(C#N)c1)n2CCNCc1ccccc1` [TCMDC-136555] was tested, and the “% Inhibition” value was 12.57%.
For `COc1cc(CNCCCNc2cc(=O)c3ccccc3[nH]2)c2c(c1)C(C)CN2C(=O)OC(C)(C)C` (centres unmarked) [TCMDC-140390], the “% Inhibition” value was -23.23%.
With `COc1ccc(C=C2SC(=O)NC2=Nc2ccccc2)c(OC)c1` [TCMDC-123697] the “% Inhibition” value was 23.55%.
With `Cc1c(C)n(Cc2ccccc2)c2ncnc(OC3CCN(CC(=O)NCC4CC4)CC3)c12` [TCMDC-125326] the “% Inhibition” value was -12.47%.
For `Fc1ccc2[nH]c(-c3ccc(-c4ccc(CNCCc5ccncc5)cc4)cc3)nc2c1.O=C(O)C(F)(F)F` [TCMDC-132851], the “% Inhibition” value was -25.93%.
`CN(CCO)Cc1ccc(-c2ccc(NS(=O)(=O)c3cccc4cccnc34)cc2)cc1` [TCMDC-136473] was tested, and the “% Inhibition” value was -2.439%.
In the case of `N#Cc1ccc2c(c1)CCN(CCC1CCC(NC(=O)/C=C/c3cccc4ccccc34)CC1)CC2` (centres unmarked) [TCMDC-139777], the “% Inhibition” value is reported as -39.21%.
`Cc1cccc2[nH]c(-c3ccc(-c4cccc(CN5CCN(CCO)CC5)c4)cc3)nc12` [TCMDC-133029] was tested, and the “% Inhibition” value was -7.664%.
In the case of `Cc1ccc2c(c1)c(C1CCN(C(=O)c3ccc([N+](=O)[O-])o3)CC1)cn2C` [TCMDC-124787], the “% Inhibition” value is reported as 93.47%.
`Oc1ccc(-c2cc(-c3ccc(O)cc3)nc(-c3ccccc3)n2)cc1` [TCMDC-123851] was tested, and the “% Inhibition” value was -22.65%.
For `CCCCCCCCN1CCCN(C(=O)c2cccc(NC(=O)Nc3ccc4ccccc4c3)c2)CC1` [TCMDC-141690], the “% Inhibition” value was -11.26%.
`CN(C)Cc1c(O)ccc2oc(Cc3ccccc3)cc12` [TCMDC-125816] was tested, and the “% Inhibition” value was 62.06%.
In the case of `Cc1ccc(C)c2sc(N(CCCn3ccnc3)C(=O)c3ccco3)nc12` [TCMDC-124924], the “% Inhibition” value is reported as 13.91%.
For `O=C1CSc2ccc(CNC3CCN(CCc4c(Cl)cnc5ccc(F)cc45)CC3)nc2N1` [TCMDC-141960], the “% Inhibition” value was 55.74%.
`Cc1cc(OCCCN2CCC(NS(=O)(=O)c3cccc(Br)c3)CC2)c2ccccc2n1` [TCMDC-136279] was tested, and the “% Inhibition” value was -49.51%.
In the case of `O=C(NC1CCCCC1)N(Cc1ccc(-c2ccc(CNCc3ccc4c(c3)OCO4)cc2)cc1)C1CCN(Cc2ccccc2)CC1` [TCMDC-140641], the “% Inhibition” value is reported as 57.56%.
In the case of `O=C(Nc1cc(Cl)ccc1Cl)N[C@H]1CCN(CCCCCNC(=O)C2CC2c2ccc(Cl)c(Cl)c2)C1` (stereo partly drawn) [TCMDC-136265], the “% Inhibition” value is reported as 55.1%.
For `CC(Cc1ccc(C(=O)N2CCN(C(=O)c3ccc(CC(C)NCCc4cccc(Cl)c4)cc3)CC2)cc1)NCCc1cccc(Cl)c1` (stereo not drawn) [TCMDC-139613], the “% Inhibition” value was 105.5%.
With `O=C(Nc1ccc2c(c1)CN(Cc1ccc(N3CCCC3)o1)CCC2)c1cncs1` [TCMDC-134724] the “% Inhibition” value was -13.68%.
In the case of `COc1cc(NC(=O)N2CCOC(CCN3CCC(c4ccccc4)CC3)(c3ccc(Cl)c(Cl)c3)C2)cc(OC)c1OC` (stereo not drawn) [TCMDC-135349], the “% Inhibition” value is reported as -27.1%.
With `COc1ccc2nccc(N3CCN(CCNCc4ccc5c(n4)NC(=O)CS5)CC3)c2n1` [TCMDC-141967] the “% Inhibition” value was -20.32%.
With `COc1ccc2nc(-c3cc(-c4ccc(NC(=O)C(C)C)cc4)cnc3N)[nH]c2c1` [TCMDC-135322] the “% Inhibition” value was 10.64%.
In the case of `CC(C)COc1ccc(Cl)cc1Cc1ccc(-c2nc3ccc(Br)cc3[nH]2)o1` [TCMDC-136705], the “% Inhibition” value is reported as 53.1%.
In the case of `COc1cc(NC(=O)N2CCOC(CCN3CCC4(CCc5ccccc54)CC3)(c3ccc(Cl)c(Cl)c3)C2)cc(OC)c1` (stereo not drawn) [TCMDC-135338], the “% Inhibition” value is reported as -0.7672%.
For `CC(=O)Nc1cccc(C(=O)Nc2cccc(-c3ccc(-c4nc5cc(F)ccc5[nH]4)s3)c2)c1` [TCMDC-132142], the “% Inhibition” value was 5.899%.
With `COc1cc(-c2nc(-c3ccc4c(c3)CCC4=NO)c(-c3ccncc3)[nH]2)ccc1OCCN1CCN(C)CC1` [TCMDC-141256] the “% Inhibition” value was -11.77%.
With `CC(=O)c1c(Cc2cccc(C(F)(F)F)c2)c[nH]c1C` [TCMDC-124434] the “% Inhibition” value was -10.65%.
`COc1ccc2nccc([C@@H](O)CN3CCC(NCc4ccc5nsnc5c4)CC3)c2c1` [TCMDC-140928] was tested, and the “% Inhibition” value was 4.203%.
`CC(C)(C)c1ccc(CNC(=O)c2cc(CNC3CCNCC3)ccc2O)cc1` [TCMDC-140775] was tested, and the “% Inhibition” value was 70.98%.
For `CC(=O)Nc1ccc(OCCCCN(Cc2ccccc2C(F)(F)F)c2ccc(C#N)c(C(F)(F)F)c2)c(Cl)c1` [TCMDC-132787], the “% Inhibition” value was 69.01%.
In the case of `CCCCOc1ccc(CNCCCCCCNCc2ccc(OCCCC)c3ccccc23)c2ccccc12` [TCMDC-137281], the “% Inhibition” value is reported as 121.9%.
With `O=S(=O)(Nc1cccc(CCN2CCCCC2CCN2CCCC2)c1)c1cccc2ccccc12` (centres unmarked) [TCMDC-134092] the “% Inhibition” value was 40.53%.
`O=C(NCCN1CCCC1)c1cccc(-c2ccc(-c3nc4ccc(F)cc4[nH]3)s2)c1` [TCMDC-132318] was tested, and the “% Inhibition” value was 15.45%.
`O=C(Nc1cccc(CN2CCN(Cc3ccc(O)cc3)CC2)c1)c1ccc(-c2ccccc2)cc1` [TCMDC-141886] was tested, and the “% Inhibition” value was 12.46%.
For `C=CCOc1ccccc1CNCC(O)c1cccc(C(F)(F)F)c1` (centres unmarked) [TCMDC-140394], the “% Inhibition” value was 31.37%.
`CN(CCS(C)(=O)=O)Cc1ccc(-c2ccc3ncnc(Nc4ccc(OCc5cccc(F)c5)c(Cl)c4)c3c2)o1` [TCMDC-138629] was tested, and the “% Inhibition” value was -22.68%.
